Reference: PubChem BioAssay
Calls of active or inactive are those of the source.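 Rule for the calls: active = compounds whose cell count with miR-34 switched on is under 0.7 times the count with it off; inactive = the rest.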

Assay: viability loss with induced miR-34 in A549 – imaging, A549 dox-inducible miR-34, nuclei and caspase counts, primary screen (AID 1347080); note: test concentration not given here
Details: A549 miR-34 inducible, Hoechst nuclei count, 48 h
[1] = stronger effect = lower value, cell number ratio, induced over uninduced
[2] = measured here: relative caspase fold change +Dox/-Dox
[3] = measured here: total cells with miR-34 induction, stronger effect = lower value
[4] = measured here: total cells without miR-34 induction

CCCCC[C@H](O)/C=C/[C@H]1C2COC(C2)[C@@H]1C/C=C/CCCC(=O)O (stereo not given in full)
fold change [1]: 0.903 (inactive)
fold change [2]: 0.876
cell count [3]: 5790
cell count [4]: 6410

CCCCC/C=C\C=C\C(O)CCCCCCCC(=O)OC[C@@H](COC(=O)CCCCCCC/C=C\C=C\C(O)CCCCC)OC(=O)CCCCCCC/C=C\C=C\C(O)CCCCC (stereo not given in full)
fold change [1]: 1.03 (inactive)
fold change [2]: 1.09
cell count [3]: 5890
cell count [4]: 5740

CCCCC/C=C/C/C=C/CCCCCCCC(=O)O
fold change [1]: 1.12 (inactive)
fold change [2]: 0.989
cell count [3]: 6880
cell count [4]: 6150

CCCCC[C@H](O)/C=C/[C@@H]1[C@@H](CCCCCCCO)[C@@H](O)C[C@H]1O
fold change [1]: 0.922 (inactive)
fold change [2]: 1.15
cell count [3]: 5540
cell count [4]: 6010

CCCCC[C@H](O)/C=C/[C@@H]1[C@H](CCCCCCC(=O)O)[C@H](O)C[C@H]1O
fold change [1]: 0.963 (inactive)
fold change [2]: 1.17
cell count [3]: 6030
cell count [4]: 6260

CCCCC[C@H](O)/C=C/[C@@H]1[C@@H](CCCCCCC(=O)O)[C@H](O)C[C@@H]1O
fold change [1]: 0.98 (inactive)
fold change [2]: 1.16
cell count [3]: 6220
cell count [4]: 6350

C=CCN(C)CCCCCCOc1ccc(C(=O)c2ccc(Br)cc2)c(F)c1
fold change [1]: 1.01 (inactive)
fold change [2]: 0.704
cell count [3]: 5700
cell count [4]: 5660

C=C1C[C@@H](O)[C@H](/C=C/[C@@H](O)CCCCC)[C@H]1C/C=C\CCCC(=O)O
fold change [1]: 0.899 (inactive)
fold change [2]: 1.24
cell count [3]: 5620
cell count [4]: 6250

O=C1C(c2ccccc2)N(c2ccc(Br)cc2)C(=O)N1c1ccc(Br)cc1 (stereo not given)
fold change [1]: 0.936 (inactive)
fold change [2]: 0.667
cell count [3]: 5960
cell count [4]: 6370

CCCCCCCCC#CCCCCCCCC(=O)c1nc2ncccc2o1
fold change [1]: 1.03 (inactive)
fold change [2]: 1.11
cell count [3]: 6180
cell count [4]: 5990

CCCCCCCCCCCCCCCCOC[C@H](COP(=O)([O-])OCC[N+]1(C)CCCC1)OC(C)=O
fold change [1]: 0.82 (inactive)
fold change [2]: 1.31
cell count [3]: 5250
cell count [4]: 6400

O=C(OC[C@@H]1O[C@H]1c1ccccc1)Oc1ccc([N+](=O)[O-])cc1
fold change [1]: 0.896 (inactive)
fold change [2]: 0.428
cell count [3]: 5550
cell count [4]: 6200

CCCCCCCC/C=C\CCCCCCCC(=O)c1nc2ncccc2o1
fold change [1]: 0.938 (inactive)
fold change [2]: 0.974
cell count [3]: 5390
cell count [4]: 5740

CCCCCCCC/C=C\CCCCCCCC(=O)NCC
fold change [1]: 1.03 (inactive)
fold change [2]: 0.997
cell count [3]: 6050
cell count [4]: 5880

OC[C@H]1O[C@H](O[C@H]2[C@H](O)[C@@H](O)[C@H](O)O[C@@H]2CO)[C@H](O)[C@@H](O)[C@@H]1O
fold change [1]: 0.99 (inactive)
fold change [2]: 0.551
cell count [3]: 8780
cell count [4]: 8870

C[n+]1ccc(/C=C/c2c[nH]c3ccccc23)cc1
fold change [1]: 1.05 (inactive)
fold change [2]: 1.99
cell count [3]: 1600
cell count [4]: 1530

CCCCCCCCCCCC(=O)NC[C@]1(C)CCC[C@]2(C)c3ccc(C(C)C)cc3CC[C@@H]12
fold change [1]: 0.97 (inactive)
fold change [2]: 1.59
cell count [3]: 6180
cell count [4]: 6370

CC(C)[C@H](O)CC[C@@H](C)[C@H]1CC[C@H]2[C@@H]3CC=C4C[C@@H](O)CC[C@]4(C)[C@H]3CC[C@]12C
fold change [1]: 0.898 (inactive)
fold change [2]: 0.825
cell count [3]: 5260
cell count [4]: 5860

CCCC/C=C\CCCCCCCC(=O)OC
fold change [1]: 1.02 (inactive)
fold change [2]: 0.704
cell count [3]: 5700
cell count [4]: 5570

CCCCC[C@H](O)/C=C/[C@H]1C2CC(CO2)[C@@H]1C/C=C/CCCC(=O)O (stereo not given in full)
fold change [1]: 1 (inactive)
fold change [2]: 1.25
cell count [3]: 6110
cell count [4]: 6090

CC(C)=CCC/C(C)=C/CC/C(C)=C/C(O)P(=O)(O)O (stereo not given)
fold change [1]: 0.968 (inactive)
fold change [2]: 0.767
cell count [3]: 5800
cell count [4]: 5990

CC(C)CCC[C@@H](C)[C@H]1CC[C@H]2[C@@H]3CC(=O)[C@@]4(O)C[C@@H](O)CC[C@]4(C)[C@H]3CC[C@]12C
fold change [1]: 0.89 (inactive)
fold change [2]: 2.89
cell count [3]: 5340
cell count [4]: 6000

COc1cc(/C=C/C(=O)N2CCCCCC2)cc(OC)c1OC
fold change [1]: 0.968 (inactive)
fold change [2]: 0.988
cell count [3]: 7660
cell count [4]: 7910

O=P(O)(O)OC1[C@H](OP(=O)(O)O)[C@H](O)C(O)[C@H](O)[C@H]1OP(=O)(O)O (stereo not given in full)
fold change [1]: 0.94 (inactive)
fold change [2]: 1.1
cell count [3]: 5720
cell count [4]: 6080

C=C(N)N[C@@H](CCC(=O)O)C(=O)O
fold change [1]: 0.873 (inactive)
fold change [2]: 0.849
cell count [3]: 8430
cell count [4]: 9660

CCCCC/C=C\C/C=C\C/C=C\C/C=C\CCCC(=O)OCC(O)CO (stereo not given)
fold change [1]: 0.924 (inactive)
fold change [2]: 0.738
cell count [3]: 4970
cell count [4]: 5380

CCCCCCCCCCCCCCCCCCCCCCCC(=O)NCCS(=O)(=O)O
fold change [1]: 0.987 (inactive)
fold change [2]: 0.331
cell count [3]: 5520
cell count [4]: 5600

CN(C)c1ccc(C(=O)NCCCCCC(=O)NO)cc1
fold change [1]: 0.991 (inactive)
fold change [2]: 1.29
cell count [3]: 5550
cell count [4]: 5600

Cc1nnsc1C(=O)Nc1ccc(-n2nc(C(F)(F)F)cc2C(F)(F)F)cc1
fold change [1]: 1.08 (inactive)
fold change [2]: 1.08
cell count [3]: 5850
cell count [4]: 5430

C[C@@H](C(=O)O)c1ccc(-c2ccccc2)c(F)c1
fold change [1]: 0.967 (inactive)
fold change [2]: 0.615
cell count [3]: 6150
cell count [4]: 6360

CC/C=C\C/C=C\C/C=C\C/C=C\CCCCCCC(=O)OCC
fold change [1]: 0.858 (inactive)
fold change [2]: 2.1
cell count [3]: 5560
cell count [4]: 6480

NC(=NCC[C@H](N)C(=O)O)NO
fold change [1]: 0.915 (inactive)
fold change [2]: 0.994
cell count [3]: 4720
cell count [4]: 5160

CC(=O)OCOC(c1ccc2ccccc2c1)P(=O)(OCOC(C)=O)OCOC(C)=O (stereo not given)
fold change [1]: 1.11 (inactive)
fold change [2]: 0.941
cell count [3]: 3180
cell count [4]: 2860

Nc1nc2c([nH]c(=O)n2[C@@H]2O[C@H](CO)[C@@H](O)[C@H]2O)c(=O)[nH]1
fold change [1]: 1.03 (inactive)
fold change [2]: 0.878
cell count [3]: 5770
cell count [4]: 5600

CC(C)(C)OC(=O)Nc1cccc2[nH]ccc12
fold change [1]: 0.913 (inactive)
fold change [2]: 0.676
cell count [3]: 4970
cell count [4]: 5440

CCCCC/C=C/C=C1/C=CC(=O)[C@@H]1C/C=C\CCCC(=O)O
fold change [1]: 0.952 (inactive)
fold change [2]: 1.85
cell count [3]: 5680
cell count [4]: 5960

CCCCC[C@@](C)(O)/C=C/[C@H]1[C@H](O)CC(=O)[C@@H]1C/C=C\CCCC(=O)O
fold change [1]: 1.04 (inactive)
fold change [2]: 1.07
cell count [3]: 5770
cell count [4]: 5570

CCCCCCCC/C=C\CCCCCCCC(=O)N[C@@H](CO)C(=O)O
fold change [1]: 1.01 (inactive)
fold change [2]: 1.73
cell count [3]: 5230
cell count [4]: 5180

CCCCC[C@H](O)/C=C/[C@H]1[C@H](O)CC(=O)[C@@H]1C/C=C\CCCC(=O)OC
fold change [1]: 0.938 (inactive)
fold change [2]: 1.71
cell count [3]: 5670
cell count [4]: 6040

CC/C=C\C/C=C\C/C=C\CCCCCCCC(=O)NCCO
fold change [1]: 1.05 (inactive)
fold change [2]: 0.865
cell count [3]: 5950
cell count [4]: 5670

CC(Sc1nc2ccccc2[nH]1)C(=O)N/N=C/c1cc(Br)ccc1O (stereo not given)
fold change [1]: 1.01 (inactive)
fold change [2]: 1.43
cell count [3]: 6060
cell count [4]: 6010

CCCCCCCCCCCC(=O)O
fold change [1]: 1.01 (inactive)
fold change [2]: 1.12
cell count [3]: 5910
cell count [4]: 5870

O=C(O)CCC/C=C\C[C@H]1C(=O)C=C[C@@H]1CC[C@@H](O)CCc1ccccc1
fold change [1]: 0.93 (inactive)
fold change [2]: 1.2
cell count [3]: 6220
cell count [4]: 6690

O=C(O)CCCCCC[C@@H]1[C@@H](CC[C@@H](O)CCc2cccc(C(F)(F)F)c2)[C@H](O)C[C@@H]1O
fold change [1]: 1.13 (inactive)
fold change [2]: 1.38
cell count [3]: 6150
cell count [4]: 5440

COC1=C2C[C@@H](C)C[C@H](OC)[C@H](O)[C@@H](C)/C=C(\C)[C@H](OC(N)=O)[C@@H](OC)/C=C\C=C(/C)C(=O)NC(=CC1=O)C2=O
fold change [1]: 0.898 (inactive)
fold change [2]: 1.11
cell count [3]: 1320
cell count [4]: 1470

CCN(CC)C(=O)CCC/C=C\C[C@@H]1[C@@H](/C=C/[C@@H](O)CCc2ccccc2)[C@H](O)C[C@@H]1O
fold change [1]: 0.995 (inactive)
fold change [2]: 1.45
cell count [3]: 5990
cell count [4]: 6020

CCCCCC/C=C/C=C\CCCCCCCC(=O)O
fold change [1]: 0.985 (inactive)
fold change [2]: 0.691
cell count [3]: 5840
cell count [4]: 5920

C=C(C)[C@@H]1CCC(C)=C[C@H]1c1c(O)cc(C)cc1O
fold change [1]: 0.94 (inactive)
fold change [2]: 1.01
cell count [3]: 5290
cell count [4]: 5630

COc1cc([C@@H]2OC[C@@H](c3cc(OC)c(OC)c(OC)c3)O2)cc(OC)c1OC
fold change [1]: 0.96 (inactive)
fold change [2]: 0.869
cell count [3]: 5040
cell count [4]: 5250

CC/C=C\C/C=C\C/C=C\CCCCCCCC(=O)OCC
fold change [1]: 0.898 (inactive)
fold change [2]: 0.639
cell count [3]: 5180
cell count [4]: 5770

CCCCC1C(=O)CC[C@H]2[C@@H]1CC(=O)[C@@H]2C/C=C\CCCC(=O)O (stereo not given in full)
fold change [1]: 1.07 (inactive)
fold change [2]: 1.48
cell count [3]: 5940
cell count [4]: 5580

CCCCCCCC/C=C\CCCCCCCC(=O)C(F)(F)F
fold change [1]: 0.972 (inactive)
fold change [2]: 0.952
cell count [3]: 6200
cell count [4]: 6380

C[C@@H](O)CCC[C@@H](O)/C=C/[C@@H]1[C@@H](CCCCCCC(=O)O)[C@@H](O)C[C@H]1O
fold change [1]: 0.879 (inactive)
fold change [2]: 1.31
cell count [3]: 5220
cell count [4]: 5940

COc1ccc2c(c1)c(CC(=O)Oc1ccc(-c3cc(=S)ss3)cc1)c(C)n2C(=O)c1ccc(Cl)cc1
fold change [1]: 0.929 (inactive)
fold change [2]: 2.02
cell count [3]: 5100
cell count [4]: 5490

CCCCC[C@H](O)/C=C/[C@H]1CC[C@@H](O)[C@@H]1CCCCCCC(=O)O
fold change [1]: 0.884 (inactive)
fold change [2]: 1.26
cell count [3]: 6100
cell count [4]: 6900

O=C(O)CCC/C=C\C[C@@H]1[C@@H](/C=C/[C@H](O)CCc2ccccc2)[C@H](O)C[C@@H]1O
fold change [1]: 0.915 (inactive)
fold change [2]: 1.56
cell count [3]: 5340
cell count [4]: 5830

CCCCC[C@H](O)CC[C@@H]1[C@@H](CCCCCCC(=O)O)[C@@H](O)C[C@H]1O
fold change [1]: 0.832 (inactive)
fold change [2]: 1.1
cell count [3]: 6210
cell count [4]: 7460

CCCCC[C@](C)(O)/C=C/[C@H]1[C@H](O)CC(=O)[C@@H]1CCCCCCC(=O)O
fold change [1]: 1 (inactive)
fold change [2]: 1.58
cell count [3]: 5750
cell count [4]: 5720

CCCCC[C@H](O)/C=C/[C@H]1C2CC(CO2)[C@@H]1CCCCCCC(=O)O (stereo not given in full)
fold change [1]: 0.941 (inactive)
fold change [2]: 0.43
cell count [3]: 5850
cell count [4]: 6210

O=C(O)CCC/C=C\C[C@@H]1[C@@H](/C=C/[C@@H](O)CCc2cccc(C(F)(F)F)c2)[C@H](O)C[C@@H]1O
fold change [1]: 1.01 (inactive)
fold change [2]: 1.2
cell count [3]: 5710
cell count [4]: 5640
